The text below walks through data of PubChem BioAssay (NCATS).

Test [1] can be described thus: qHTS of pediatric cancer cell lines to identify multiple opportunities for drug repurposing: Primary screen for A673 cells (AID 1347092). Further: nearly all actives have a fitted effect of over 45% in size. In a few lines:
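A673 cells (500-1,000 cells/well) were treated 48 hours at 37 degrees C with compounds at 11-point (0.78 nM to 46 µM) or 8-point (0.59 nM to 46 µM) dilutions. Viability read by CellTiter-Glo luminescence; concentration-response curves fitted.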
(In general: qHTS replaces the single test concentration by a dilution series.)

Test [2] in a line: qHTS of pediatric cancer cell lines to identify multiple opportunities for drug repurposing: Primary screen for SK-N-MC cells (AID 1347093). In a few lines: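 Metabolically active cells were quantified by ATP-dependent luminescence (CellTiter-Glo, 15 min at room temperature) following 48 h treatment. Cells had been plated at 500-1,000 per well and settled for 5 h beforehand.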

Test [3] is described as follows: qHTS of pediatric cancer cell lines to identify multiple opportunities for drug repurposing: Primary screen for BT-37 cells (AID 1347094). In a few lines: (§1)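 ATP-based luminescence (CellTiter-Glo) quantifies viability after a 48-hour exposure. Compounds are dosed across 8 or 11 final concentrations; DMSO and 2.3 µM bortezomib serve as controls.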
Test [4] can be described thus: qHTS of pediatric cancer cell lines to identify multiple opportunities for drug repurposing: Primary screen for NB-EBc1 cells (AID 1347095). Put shortly:
as §1

The nature of test [5]: qHTS of pediatric cancer cell lines to identify multiple opportunities for drug repurposing: Primary screen for U-2 OS cells (AID 1347096). Further: nearly all actives have a fitted effect of over 50% in size. Put shortly:
(§2)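 Cells (500-1,000/well) rested 5 h, then received compounds for 48 h; metabolically active cells were measured by CellTiter-Glo luminescence. Final concentrations spanned up to 46 µM (MIPE, 11-point) or 0.59 nM-46 µM (NPC, 8-point) in primary screens, 11-point in follow-ups.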

Test [6] is described as follows: qHTS of pediatric cancer cell lines to identify multiple opportunities for drug repurposing: Primary screen for Saos-2 cells (AID 1347097). Further: nearly all actives have a fitted effect of over 40% in size. In a few lines:
as §1

Test [7] in a line: qHTS of pediatric cancer cell lines to identify multiple opportunities for drug repurposing: Primary screen for SK-N-SH cells (AID 1347098). Further: nearly all actives have a fitted effect of over 65% in size. In a few lines:
as §2

Test [8] can be described thus: qHTS of pediatric cancer cell lines to identify multiple opportunities for drug repurposing: Primary screen for NB1643 cells (AID 1347099). Further: nearly all actives have a fitted effect of over 50% in size. Put shortly:
as §1

Test [9] is described as follows: qHTS of pediatric cancer cell lines to identify multiple opportunities for drug repurposing: Primary screen for LAN-5 cells (AID 1347100). In a few lines: as §2
Test [10] is described as follows: qHTS of pediatric cancer cell lines to identify multiple opportunities for drug repurposing: Primary screen for BT-12 cells (AID 1347101). Further: nearly all actives have a fitted effect of over 25% in size. In a few lines: as §2
The nature of test [11]: qHTS of pediatric cancer cell lines to identify multiple opportunities for drug repurposing: Primary screen for Rh18 cells (AID 1347102). Further: nearly all actives have a fitted effect of over 65% in size. In a few lines:
as §2

A short description of test [12]: qHTS of pediatric cancer cell lines to identify multiple opportunities for drug repurposing: Primary screen for OHS-50 cells (AID 1347103). Further: nearly all actives have a fitted effect of over 40% in size. In a few lines:
as §2

A short description of test [13]: qHTS of pediatric cancer cell lines to identify multiple opportunities for drug repurposing: Primary screen for RD cells (AID 1347104). Further: nearly all actives have a fitted effect of over 55% in size. Put shortly:
as §1

Test [14] can be described thus: qHTS of pediatric cancer cell lines to identify multiple opportunities for drug repurposing: Primary screen for MG 63 (6-TG R) cells (AID 1347105). Further: nearly all actives have a fitted effect of over 50% in size. Put shortly: as §1
Test [15] can be described thus: qHTS of pediatric cancer cell lines to identify multiple opportunities for drug repurposing: Primary screen for control Hh wild type fibroblast cells (AID 1347106). Further: nearly all actives have a fitted effect of over 55% in size. Put shortly:
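Cells (500-1,000/well) in growth media were settled 5 h at 37 degrees C, then given compounds for 48 h. Viability was read as CellTiter-Glo luminescence. Primary runs used MIPE at 11 points (0.78 nM-46 µM) and NPC at 8 points (0.59 nM-46 µM); follow-ups used 11 points.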

Test [16] in a line: qHTS of pediatric cancer cell lines to identify multiple opportunities for drug repurposing: Primary screen for Rh30 cells (AID 1347107). Further: nearly all actives have a fitted effect of over 75% in size. In a few lines:
as §2

Test [17] is described as follows: qHTS of pediatric cancer cell lines to identify multiple opportunities for drug repurposing: Primary screen for Rh41 cells (AID 1347108). Further: nearly all actives have a fitted effect of over 70% in size. Put shortly: as §1
Test [18] in a line: qHTS of pediatric cancer cell lines to identify multiple opportunities for drug repurposing: Confirmatory screen for NB1643 cells (AID 1347109). Further: nearly all actives have a fitted effect of over 45% in size. In a few lines: as §2
The nature of test [19]: qHTS of pediatric cancer cell lines to identify multiple opportunities for drug repurposing: Confirmatory screen for SK-N-MC cells (AID 1347111).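 Further: cells exposed to compound for 48 h before the readout; nearly all actives have a fitted effect of over 70% in size.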 In a few lines: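 Seed 500-1,000 cells/well; rest 5 h at 37 degrees C. Pin-transfer compounds, 11-point titration. Incubate 48 h. Add CellTiter-Glo, 15 min RT, read luminescence.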
Test [20] in a line: qHTS of pediatric cancer cell lines to identify multiple opportunities for drug repurposing: Confirmatory screen for A673 cells (AID 1347110).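 Further: cells exposed to compound for 48 h before the viability read; nearly all actives have a fitted effect of over 65% in size.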 In a few lines:
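A673 cells at 500-1,000 cells/well were dosed 5 h after plating, in dilution series up to 46 uM final; primary runs used 8 or 11 points and confirmatory runs used 11 points. Viability was read by CellTiter-Glo luminescence after 48 h, against DMSO and 2.3 uM bortezomib controls.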

Inconclusive results are not listed. The source made the active and inactive calls. The call rests on the fitted dose curve; in most records, active means well fitted curve in the direction sought with a large enough effect; inconclusive means small, poorly fitted or top-dose-only effect, or another doubt; inactive means no such curve, though single readings can be large; an effect the other way counts as inactive or inconclusive.
Potency means the concentration at half of the fitted maximal effect.

As to `CC(=O)N1CCN(c2ccc(OCc3nn(C)c(C)c3-c3cccc4c(CCCOc5cccc6ccccc56)c(C(=O)O)n(Cc5cccnc5)c34)cc2)CC1`, the Potency in test [1] is 74.3 nM (active); in [2], 23.5 nM (active); in test [3] it was 485 nM (active); in [4] it was 418 nM (active); in test [5], 3720 nM (active); in test [6] it was 3720 nM (active). In addition, the Potency in [7] was 3830 nM (active); in test [8], 209 nM (active); in test [9], 148 nM (active); in test [10], 2430 nM (active); in [11], 590 nM (active); in test [12] it was 109 nM (active). The Potency in [13] was 1660 nM (active); in [14] it was 14800 nM (active); in test [15] it was 526 nM (active); in test [16], 4690 nM (active); in test [17], 743 nM (active); in test [19], 20800 nM (active). For the same compound, the Potency result in test [18] was “inactive”.

In the case of `CC(=O)N[C@@H]1[C@H](O[C@@H]2c3ccc(c(Cl)c3)Oc3cc4cc(c3O[C@H]3O[C@H](CO)[C@@H](O)[C@H](O)[C@H]3NC(=O)CCCCCCCC(C)C)Oc3ccc(cc3Cl)C[C@H]3NC(=O)[C@H](N)c5ccc(O)c(c5)Oc5cc(O)cc(c5)[C@H](NC3=O)C(=O)N[C@H]4C(=O)N[C@H]3C(=O)N[C@@H]2C(=O)N[C@@H](C(=O)O)c2cc(O)cc(O[C@H]4O[C@H](CO)[C@@H](O)[C@H](O)[C@H]4O)c2-c2cc3ccc2O)O[C@H](CO)[C@@H](O)[C@@H]1O`, the Potency result in test [1], in test [2], in test [3], in [4], in test [5] and in [6] was “inactive” throughout. In addition, the Potency entry in test [7], in test [8], in test [9], in test [10], in [11] and in test [13] was “inactive” throughout. In addition, the Potency entry in test [14], in test [15], in [16] and in [17] was “inactive” each time.

With `C=C1C(=CC=C2CCC[C@]3(C)[C@@H]([C@H](C)CCCC(C)(C)O)CC[C@@H]23)C[C@@H](O)C[C@@H]1O`, the Potency in test [1] was 1480 nM (active); in test [2], 1480 nM (active); in test [3], 6850 nM (active); in test [4], 2960 nM (active); in test [5] it was 18700 nM (active); in test [6], 14800 nM (active). The Potency in test [7] is 3830 nM (active); in [8], 2350 nM (active); in test [9] it was 1660 nM (active); in test [10], 6850 nM (active); in [12] it was 7690 nM (active); in [13] it was 9350 nM (active). Further, the results for the Potency in [14] and in test [17] were 11800 nM (active) and 5900 nM (active), respectively. Besides, the Potency result in [15], in test [18] and in test [20] was “inactive” in each case.

Take `CN[C@@H]1C[C@H]2O[C@@](C)([C@H]1OC)n1c3ccccc3c3c4c(c5c6ccccc6n2c5c31)C(=O)N[C@H]4O`: the Potency is 296 nM (active) in test [1]; 37.2 nM (active) in test [2]; 6850 nM (active) in test [3]; 166 nM (active) in test [4]; 2960 nM (active) in test [5]; 235 nM (active) in test [6]. For the same compound, the Potency was 607 nM (active) in [7]; 526 nM (active) in [8]; 1320 nM (active) in [9]; 27300 nM (active) in [10]; 590 nM (active) in [11]; 217 nM (active) in test [12]. The Potency in test [13] is 1050 nM (active); in [17] it was 5900 nM (active); in [18] it was 737 nM (active); in test [20], 369 nM (active); in test [19], 233 nM (active).

As for `COc1cc(OC)cc(-c2ccc3ncc4ccc(=O)n(-c5ccc(N6CCNCC6)c(C(F)(F)F)c5)c4c3c2)c1`, the Potency in test [1] is 935 nM (active); in [2], 1320 nM (active); in test [3] it was 15300 nM (active); in test [4], 3720 nM (active); in test [5], 14800 nM (active); in [6], 13200 nM (active). The Potency in [7] was 7640 nM (active); in test [8], 11800 nM (active); in test [9] it was 2640 nM (active); in test [10], 19300 nM (active); in test [11], 14800 nM (active); in test [12] it was 4320 nM (active). The Potency in test [13] was 8330 nM (active); in test [14] it was 14800 nM (active); in [15] it was 20900 nM (active); in test [16] it was 16600 nM (active); in [17] it was 3720 nM (active).

As for `O=C(O)C(=O)Nc1cccc(C2=NN=N[N]2)c1`, the Potency entry in test [1], in test [2], in test [3], in [4], in [5] and in [6] was “inactive” in each case. In addition, the Potency result in test [7], in test [8], in test [9], in test [10], in test [11] and in test [12] was “inactive” each time. Moreover, the Potency result in [13], in test [14], in test [15], in test [16] and in [17] was “inactive” in each case.

As to `CS[C@H]1SC[C@@H]2C(=O)N(C)[C@H](C(C)C)C(=O)OC[C@H](NC(=O)c3cnc4ccccc4n3)C(=O)N[C@H](C)C(=O)N(C)[C@@H]1C(=O)N(C)[C@H](C(C)C)C(=O)OC[C@H](NC(=O)c1cnc3ccccc3n1)C(=O)N[C@H](C)C(=O)N2C`, the Potency in test [1] was 2.3 nM (active); in [2] it was 1.3 nM (active); in [3], 1.7 nM (active); in test [5] it was 9.3 nM (active); in [6], 41.8 nM (active); in [7], 4.8 nM (active). In addition, the Potency in test [10] was 5.4 nM (active); in test [12], 12.2 nM (active); in test [13] it was 3 nM (active); in [14] it was 18.7 nM (active); in test [20], 5.9 nM (active); in [19], 13100 nM (active). Further, the Potency entry in test [4], in test [8], in test [9], in test [16] and in test [18] was “inactive” each time.

Turning to `CC(=O)N[C@H]1[C@@H]([C@H](O)[C@H](O)CO)OC(C(=O)O)=C[C@@H]1N=C(N)N`, the Potency entry in test [1], in [2], in test [3], in test [4], in test [5] and in [6] was “inactive” each time. In addition, the Potency entry in [7], in test [8], in test [9], in [10], in [11] and in [13] was “inactive” each time. Besides, the Potency result in test [14], in [15], in test [16] and in test [17] was “inactive” throughout.

For `C[C@H]1[C@@H](OC(=O)CCC(=O)O)O[C@@H]2O[C@@]3(C)CC[C@@H]4[C@H](C)CC[C@@H]1[C@@]24OO3`, the Potency in test [1] was 5900 nM (active); in [2], 935 nM (active); in [3], 3850 nM (active); in [4] it was 1660 nM (active); in test [7] it was 13600 nM (active); in test [8] it was 4180 nM (active). Also, the Potency in [9] is 3320 nM (active); in [10], 1220 nM (active); in test [11], 14800 nM (active); in [12], 1090 nM (active); in test [13] it was 1660 nM (active); in test [14], 18700 nM (active). Also, the Potency in test [18] was 14700 nM (active); in [20], 2330 nM (active); in [19], 3290 nM (active). The Potency result in [5], in [6] and in test [15] was “inactive” each time.

As to `C[C@@]12C[C@@]3(O)O[C@@H](O1)[C@]1(COC(=O)c4ccccc4)[C@@H]3C[C@@]12O[C@@H]1O[C@H](CO)[C@@H](O)[C@H](O)[C@@H]1O`, the Potency entry in [1], in test [2], in test [3], in [4], in test [5] and in [6] was “inactive” each time. Further, the Potency entry in test [7], in test [8], in test [9], in test [10], in test [11] and in test [13] was “inactive” throughout. The Potency entry in test [14], in test [15], in test [16] and in test [17] was “inactive” throughout.
